The supplement of paper PMC6607015
Counter-ions that a name gives are not always drawn.

Experiments:
Settings in all cases: compound concentration in added solution (µM; 5 µl added to 20 µl cells): 10; 18 h
A431 [1] = assay: LBPA endosome anti-LBPA integrated intensity (sum per cell), Z-score; higher = more LBPA staining
In short: (§1)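 Z-scores normalised in AcuityXpress are given for per-cell integrated LBPA or filipin intensity, measured whole-cell or within LBPA endosomes by MetaXpress segmentation. Cells (HeLa MZ or A431, 3,500 per well in 20 µl) were seeded onto 5 µl of 10 µM compound solution in duplicate 384-well imaging plates and fixed in 4% PFA after 18 h.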

HeLa MZ [2] = assay: as above
In short: as §1

A431 [3] = assay: whole-cell filipin (free cholesterol) integrated intensity, Z-score; higher = more cholesterol staining
In short: as §1

HeLa MZ [4] = assay: as above
In short: as §1

A431 [5] = assay: filipin (cholesterol) integrated intensity within LBPA endosomes, Z-score; higher = more cholesterol in LBPA endosomes
In short: as §1

HeLa MZ [6] = assay: as above
In short: as §1

Structure (SMILES)	LBPA endosome anti-LBPA integrated intensity (z-score) (A431 [1])	LBPA endosome anti-LBPA integrated intensity (z-score) (HeLa MZ [2])	whole-cell filipin (z-score) (A431 [3])	whole-cell filipin (z-score) (HeLa MZ [4])	filipin (z-score) (A431 [5])	filipin (z-score) (HeLa MZ [6])
CCCCC(CC)CN1CN(CC(CC)CCCC)CC(C)(N)C1 (centres undefined) [Hexetidine]	0.287	-1.15	1.01	-0.0808	0.351	-0.116
CCN(CC)CCOC(=O)C(c1ccccc1)c1ccccc1 [Adiphenine hydrochloride]	-0.67	-1.15	-1.14	-0.931	-0.574	-0.637
CS(=O)(=O)c1ccc([C@@H](O)[C@@H](CF)NC(=O)C(Cl)Cl)cc1 [Florfenicol]	-0.565	-1.2	-0.505	-0.36	-0.528	-0.651
O=C(CCCN1CCC(O)(c2ccc(Cl)cc2)CC1)c1ccc(F)cc1 [Haloperidol]	2.66	2.75	1.61	0.834	2.42	2.21
NC(Cc1cc(I)c(Oc2cc(I)c(O)c(I)c2)c(I)c1)C(=O)O (centres undefined) [Thyroxine (L)]	-0.687	-1.35	-1.1	-0.619	-0.586	-0.6
Cc1cccc(N(C)C(=S)Oc2ccc3ccccc3c2)c1 [Tolnaftate]	0.133	0.375	-0.581	-0.535	-0.301	-0.655
Nc1nc(F)nc2c1ncn2[C@@H]1O[C@H](CO)[C@@H](O)[C@@H]1O [Fludarabine]	-0.338	1.27	0.904	1.82	-0.372	-0.595
CC(C)(C)NCC(O)c1ccc(O)c(CO)c1 (centres undefined) [Salbutamol]	-0.288	-0.311	0.022	-0.307	-0.535	-0.499
CC(C)(C)NC(=O)[C@H]1CC[C@H]2[C@@H]3CC[C@H]4NC(=O)C=C[C@]4(C)[C@H]3CC[C@]12C [Finasteride]	-0.353	-0.576	0.536	0.274	-0.256	-0.306
CC(=O)OCC(=O)[C@@]12N=C(C)O[C@@H]1C[C@H]1[C@@H]3CCC4=CC(=O)C=C[C@]4(C)[C@H]3[C@@H](O)C[C@@]12C [Deflazacort]	-0.192	0.385	0.137	0.444	-0.208	-0.207
CNCCC(Oc1ccccc1OC)c1ccccc1 (centres undefined) [Nisoxetine hydrochloride]	-0.0713	0.75	0.38	0.302	-0.0689	-0.0239
CNC1(C)C2CCC(C2)C1(C)C (centres undefined) [Mecamylamine hydrochloride]	-0.608	-1.35	-0.41	-0.324	-0.495	-0.557
COc1c(O[C@@H]2O[C@H](CO)[C@@H](O)[C@H](O)[C@H]2O)cc2c(c1OC)-c1ccc(SC)c(=O)cc1[C@@H](NC(C)=O)CC2 [Thiocolchicoside]	-0.551	-0.233	-0.589	-0.789	-0.477	-0.471
CCn1cc(C(=O)O)c(=O)c2ccc(C)nc21 [Nalidixic acid sodium salt]	-0.59	-0.884	-0.346	-0.298	-0.467	-0.567
CCc1ccc(CCOc2ccc(CC3SC(=O)NC3=O)cc2)nc1 (centres undefined) [Pioglitazone]	-0.492	-0.449	-0.697	-0.748	-0.5	-0.629
CS(=O)(=O)c1ccc([C@@H](O)[C@@H](CO)NC(=O)C(Cl)Cl)cc1 [Thiamphenicol]	-0.461	-0.533	-0.551	-0.526	-0.439	-0.625
CCC[C@@H]1C[C@@H](C(=O)N[C@@H]([C@H]2O[C@H](SC)[C@H](O)[C@@H](O)[C@H]2O)[C@@H](C)O)N(C)C1 [Lincomycin hydrochloride]	-0.565	-0.696	-0.903	-1.08	-0.504	-0.682

Structure (SMILES)	LBPA endosome anti-LBPA integrated intensity (z-score) (A431 [1])	LBPA endosome anti-LBPA integrated intensity (z-score) (HeLa MZ [2])	whole-cell filipin (z-score) (A431 [3])	whole-cell filipin (z-score) (HeLa MZ [4])	filipin (z-score) (A431 [5])	filipin (z-score) (HeLa MZ [6])
CCCCCN(C)CCC(O)(P(=O)(O)O)P(=O)(O)O [Ibandronate sodium]	-0.326	0.467	-0.0185	0.267	-0.423	-0.352
Cc1ncc([N+](=O)[O-])n1CCO [Metronidazole]	-0.639	-1.28	-1.11	-0.583	-0.459	-0.544
CCN(CC)CCNC(=O)c1ccc(N)cc1 [Procainamide hydrochloride]	-0.492	0.0584	-0.628	0.713	-0.428	-0.159
CC[C@H]1OC(=O)C[C@@H](O)[C@H](C)[C@@H](O[C@@H]2O[C@H](C)[C@@H](O[C@H]3C[C@@](C)(O)[C@@H](O)[C@H](C)O3)[C@H](N(C)C)[C@H]2O)[C@@H](CC=O)C[C@@H](C)C(=O)/C=C/C(C)=C/[C@@H]1CO[C@@H]1O[C@H](C)[C@@H](O)[C@@H](OC)[C@H]1OC [Tylosin]	-0.392	0.456	-0.334	-0.339	-0.399	-0.321
CC1Cc2ccccc2N1NC(=O)c1ccc(Cl)c(S(N)(=O)=O)c1 (centres undefined) [Indapamide]	-0.302	0.5	-0.729	-0.419	-0.453	-0.438
COC(=O)C1=C(C)NC(C)=C(C(=O)OCC(C)C)C1c1ccccc1[N+](=O)[O-] (centres undefined) [Nisoldipine]	0.222	1.99	0.622	0.224	-0.263	-0.481
O=C1c2c(O)cccc2Cc2cccc(O)c21 [Anthralin]	-0.344	0.592	0.169	2.01	-0.334	-0.134
N[C@@H](Cc1ccc(O)c(O)c1)C(=O)O [Levodopa]	-0.339	-0.518	-0.462	-0.115	-0.332	-0.358
CCn1cc(C(=O)O)c(=O)c2cc(F)c(N3CCNCC3)cc21 [Norfloxacin]	-0.548	-0.705	-0.938	-1.18	-0.584	-0.612
Cc1ccc(-c2cc(C(F)(F)F)nn2-c2ccc(S(N)(=O)=O)cc2)cc1 [Celecoxib]	-0.0813	0.702	0.406	0.113	-0.205	-0.22
CCC1(c2ccccc2)NC(=O)N(C)C1=O (centres undefined) [Mephenytoin]	-0.412	-0.524	-0.0979	-0.325	-0.496	-0.516
NS(=O)(=O)c1cc2c(cc1Cl)NC(C(Cl)Cl)NS2(=O)=O (centres undefined) [Trichlormethiazide]	-0.262	0.0655	-0.129	-0.0923	-0.393	-0.381
CN1C(C)(C)CCCC1(C)C [Pempidine tartrate]	-0.407	–	-0.191	–	-0.313	–
CN[C@H]1CC[C@@H](c2ccc(Cl)c(Cl)c2)c2ccccc21 [Sertraline]	–	-0.719	–	0.938	–	3.15
OCCN1CCN(CCCN2c3ccccc3C=Cc3ccccc32)CC1 [Opipramol dihydrochloride]	0.228	1.81	0.629	-0.0646	0.712	1.15
COc1cc([C@@H]2c3cc4c(cc3[C@@H](O[C@@H]3O[C@@H]5CO[C@@H](C)O[C@H]5[C@H](O)[C@H]3O)[C@H]3COC(=O)[C@H]23)OCO4)cc(OC)c1O [Etoposide]	-0.699	–	2.27	–	-0.718	–
